# Assay results: ChEMBL document CHEMBL2218924, “A broad activity screen in support of a chemogenomic map for kinase signalling research and drug discovery” (Biochem J, 2013)
# Columns and labels:
# [1] = target: T1, Serine/threonine-protein kinase TAO3 (Homo sapiens) (UniProt Q9H2K8); conditions: at 10 µM
# T1 sequence (whole entry): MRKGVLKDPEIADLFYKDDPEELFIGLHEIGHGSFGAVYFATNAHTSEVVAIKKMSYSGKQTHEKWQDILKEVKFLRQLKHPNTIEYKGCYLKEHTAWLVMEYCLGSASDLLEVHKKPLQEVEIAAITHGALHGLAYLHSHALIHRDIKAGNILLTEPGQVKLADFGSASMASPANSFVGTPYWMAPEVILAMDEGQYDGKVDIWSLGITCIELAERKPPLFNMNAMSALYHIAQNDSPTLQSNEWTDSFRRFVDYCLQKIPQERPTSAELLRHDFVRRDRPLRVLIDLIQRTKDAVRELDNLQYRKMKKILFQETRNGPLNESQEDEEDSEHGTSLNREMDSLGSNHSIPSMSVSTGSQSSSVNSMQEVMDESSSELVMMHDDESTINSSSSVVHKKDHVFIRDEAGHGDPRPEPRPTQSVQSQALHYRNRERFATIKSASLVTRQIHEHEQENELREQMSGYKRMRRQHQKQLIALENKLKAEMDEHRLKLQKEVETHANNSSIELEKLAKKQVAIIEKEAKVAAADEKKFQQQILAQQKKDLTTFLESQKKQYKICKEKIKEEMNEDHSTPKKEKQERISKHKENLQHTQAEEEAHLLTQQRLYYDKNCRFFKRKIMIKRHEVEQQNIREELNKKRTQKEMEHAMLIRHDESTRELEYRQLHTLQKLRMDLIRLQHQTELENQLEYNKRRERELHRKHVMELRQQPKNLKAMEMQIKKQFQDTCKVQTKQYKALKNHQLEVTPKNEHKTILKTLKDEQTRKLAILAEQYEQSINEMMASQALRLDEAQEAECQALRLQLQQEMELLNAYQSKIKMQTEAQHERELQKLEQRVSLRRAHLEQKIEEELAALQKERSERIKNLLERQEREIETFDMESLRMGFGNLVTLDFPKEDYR
# [2] = target: T2, Serine/threonine-protein kinase TBK1 (Homo sapiens) (UniProt Q9UHD2); conditions: at 1 µM
# T2 sequence (whole entry): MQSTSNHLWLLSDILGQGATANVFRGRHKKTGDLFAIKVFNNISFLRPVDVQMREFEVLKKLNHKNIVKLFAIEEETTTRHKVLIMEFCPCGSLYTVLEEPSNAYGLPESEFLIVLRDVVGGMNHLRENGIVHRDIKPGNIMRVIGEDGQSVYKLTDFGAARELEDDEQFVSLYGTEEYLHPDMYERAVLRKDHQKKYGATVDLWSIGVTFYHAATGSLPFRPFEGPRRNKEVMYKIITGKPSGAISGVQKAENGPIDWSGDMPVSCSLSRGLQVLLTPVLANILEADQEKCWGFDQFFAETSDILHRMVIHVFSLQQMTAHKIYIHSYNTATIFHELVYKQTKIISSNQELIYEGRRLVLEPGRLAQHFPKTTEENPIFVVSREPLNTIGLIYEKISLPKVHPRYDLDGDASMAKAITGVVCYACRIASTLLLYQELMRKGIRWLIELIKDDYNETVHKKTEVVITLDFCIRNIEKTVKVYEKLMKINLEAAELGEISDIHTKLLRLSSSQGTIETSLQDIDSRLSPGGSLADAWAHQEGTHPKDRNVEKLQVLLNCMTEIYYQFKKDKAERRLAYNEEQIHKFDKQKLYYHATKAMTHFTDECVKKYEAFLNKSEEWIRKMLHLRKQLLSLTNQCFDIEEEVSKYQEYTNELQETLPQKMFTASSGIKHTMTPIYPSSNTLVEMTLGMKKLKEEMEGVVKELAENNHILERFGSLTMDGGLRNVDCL
# [3] = target: T2, Serine/threonine-protein kinase TBK1 (Homo sapiens); conditions: at 10 µM
# [4] = target: T3, TGF-beta receptor type-1 (Homo sapiens) (UniProt P36897); conditions: at 1 µM
# T3 sequence (whole entry): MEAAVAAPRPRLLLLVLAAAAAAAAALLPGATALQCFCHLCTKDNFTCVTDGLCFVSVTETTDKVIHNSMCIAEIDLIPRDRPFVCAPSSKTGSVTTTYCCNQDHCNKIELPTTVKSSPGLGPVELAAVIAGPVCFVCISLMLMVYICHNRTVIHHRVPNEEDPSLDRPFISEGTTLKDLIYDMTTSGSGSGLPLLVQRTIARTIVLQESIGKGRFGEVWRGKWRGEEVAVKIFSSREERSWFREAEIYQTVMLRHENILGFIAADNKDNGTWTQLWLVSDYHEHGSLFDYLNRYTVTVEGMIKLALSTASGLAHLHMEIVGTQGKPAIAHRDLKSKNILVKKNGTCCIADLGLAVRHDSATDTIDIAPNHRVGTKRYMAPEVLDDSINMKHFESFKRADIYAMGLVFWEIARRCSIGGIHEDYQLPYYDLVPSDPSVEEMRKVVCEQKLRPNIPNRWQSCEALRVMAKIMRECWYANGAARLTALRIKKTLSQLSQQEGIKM
# [5] = target: T3, TGF-beta receptor type-1 (Homo sapiens); conditions: at 10 µM
# [6] = target: T4, Inhibitor of nuclear factor kappa-B kinase subunit alpha (Homo sapiens) (UniProt O15111); conditions: at 1 µM
# T4 sequence (whole entry): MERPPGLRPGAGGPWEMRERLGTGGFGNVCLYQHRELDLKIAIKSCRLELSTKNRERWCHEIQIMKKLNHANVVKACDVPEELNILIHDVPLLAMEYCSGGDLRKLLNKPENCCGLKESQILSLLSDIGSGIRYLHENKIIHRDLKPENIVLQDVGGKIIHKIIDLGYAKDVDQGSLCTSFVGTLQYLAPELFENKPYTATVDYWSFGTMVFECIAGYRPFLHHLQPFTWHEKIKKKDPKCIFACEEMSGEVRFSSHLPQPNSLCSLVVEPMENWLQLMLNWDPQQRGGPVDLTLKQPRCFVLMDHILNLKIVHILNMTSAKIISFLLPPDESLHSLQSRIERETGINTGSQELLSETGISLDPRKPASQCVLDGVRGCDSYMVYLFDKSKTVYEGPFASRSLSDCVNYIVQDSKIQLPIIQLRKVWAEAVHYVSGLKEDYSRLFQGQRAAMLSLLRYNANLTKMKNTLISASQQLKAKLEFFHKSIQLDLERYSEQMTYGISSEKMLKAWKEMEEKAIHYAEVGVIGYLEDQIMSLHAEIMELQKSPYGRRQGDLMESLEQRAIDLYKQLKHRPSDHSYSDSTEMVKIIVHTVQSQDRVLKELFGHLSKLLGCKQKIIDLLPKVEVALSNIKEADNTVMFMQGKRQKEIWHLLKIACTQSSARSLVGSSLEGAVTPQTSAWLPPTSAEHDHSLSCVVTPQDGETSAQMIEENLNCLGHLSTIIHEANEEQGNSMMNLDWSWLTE
# [7] = target: T4, Inhibitor of nuclear factor kappa-B kinase subunit alpha (Homo sapiens); conditions: at 10 µM
# [8] = target: T5, Inhibitor of nuclear factor kappa-B kinase subunit beta (Homo sapiens) (UniProt O14920); conditions: at 1 µM
# T5 sequence (whole entry): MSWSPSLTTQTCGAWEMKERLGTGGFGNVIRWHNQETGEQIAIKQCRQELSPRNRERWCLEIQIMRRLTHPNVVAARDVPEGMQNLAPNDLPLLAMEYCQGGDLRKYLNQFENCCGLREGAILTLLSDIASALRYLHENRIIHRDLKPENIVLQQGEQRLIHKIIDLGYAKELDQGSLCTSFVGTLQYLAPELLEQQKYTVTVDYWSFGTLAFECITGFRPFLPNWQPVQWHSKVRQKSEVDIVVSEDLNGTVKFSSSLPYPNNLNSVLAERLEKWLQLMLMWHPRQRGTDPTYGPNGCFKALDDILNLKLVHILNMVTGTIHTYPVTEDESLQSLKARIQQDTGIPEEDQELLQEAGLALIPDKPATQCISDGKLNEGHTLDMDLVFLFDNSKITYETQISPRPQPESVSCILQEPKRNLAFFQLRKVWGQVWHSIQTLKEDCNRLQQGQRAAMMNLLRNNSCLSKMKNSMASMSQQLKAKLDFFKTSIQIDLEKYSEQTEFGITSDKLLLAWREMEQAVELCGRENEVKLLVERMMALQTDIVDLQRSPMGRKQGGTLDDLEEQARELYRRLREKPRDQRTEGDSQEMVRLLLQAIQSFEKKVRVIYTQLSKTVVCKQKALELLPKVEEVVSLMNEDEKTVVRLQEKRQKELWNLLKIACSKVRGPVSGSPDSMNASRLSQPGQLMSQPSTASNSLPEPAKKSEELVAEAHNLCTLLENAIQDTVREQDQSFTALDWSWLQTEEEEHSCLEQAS
# [9] = target: T5, Inhibitor of nuclear factor kappa-B kinase subunit beta (Homo sapiens); conditions: at 10 µM
structure (smiles),measurement,setting,value
O=C(c1cc2cc(O)ccc2[nH]1)c1cc2cc(O)ccc2[nH]1,residual activity,[1],22%
same,residual activity,[2],16%
same,residual activity,[3],2%
same,residual activity,[4],79%
same,residual activity,[5],80%
same,residual activity,[6],109%
same,residual activity,[7],77%
same,residual activity,[8],70%
same,residual activity,[9],34%
